In the library only some 7.9% were active in any assay of this set; here they are far more common.
MCF10A rereplic: A quantitative high throughput screen for small molecules that induce DNA re-replication in MCF 10a normal breast cells | 350,000 compounds, 2.9% hits | AID 624296, 2012 | MCF 10A DNA re-replication, Hoechst nuclear intensity, 48 h | Potency, µM (series often up to 46.1 µM), inactives show top-dose activity, positive = re-replication, actives largely listed as activators; also: % of control where 0% means no effect; nearly all actives have a fitted effect of over 50% in size
KB-3-1 tox: qHTS assay for MDR1-selective chemotherapeutics: Primary screen using the parental adenocarcinoma cell KB-3-1; KB-3-1 viability, CellTiter-Glo ATP luminescence, 72 h; Potency, µM (doses to about 46.1 µM), actives largely listed as cytotoxic; 400,000 compounds, 1.4% hits; AID 1347075, 2019; also: % is scaled to controls: 0 for no effect and ±100 for the full control effect; nearly all actives have a fitted effect of over 60% in size
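Screening of KB-3-1 cells (DMEM, 10% FBS, phenol-red free) ran from lowest to highest compound concentration; after 72 h at 37 °C viability was read luminescently and curves fitted.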
KB-V1 MDR tox: qHTS assay for MDR1-selective chemotherapeutics: Primary screen using the drug-selected MDR subline cells KB-V1. KB-V1 MDR cells viability, CellTiter-Glo, 72 h. Potency, µM (top dose mostly 46.1 µM), usual class: cytotoxic. 400,000 compounds, 3.4% hits. AID 1347076, 2019; also: % is scaled to controls: 0 for no effect and ±100 for the full control effect; nearly all actives have a fitted effect of over 60% in size
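Following 72 h at 37 degrees C with compound, KB-V1 cell viability was read by CellTiter-Glo luminescence, medium being phenol-red-free DMEM plus 10% FBS; concentration-response parameters came from normalized, curve-fitted qHTS data.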
HT1080NT lethal: qHTS for induction of synthetic lethality in tumor cells producing 2HG: qHTS for the HT-1080-NT fibrosarcoma cell line; HT-1080-NT fibrosarcoma viability, CellTiter-Glo ATP luminescence, 48 h; Potency, µM (series often up to 46.1 µM), for the others: at the top dose activity, negative = less viability, most hits filed as cytotoxic; 360,000 compounds, 1.6% hits;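 also: NT is the 2HG producing partner of a matched IDH1 knockdown line; 0% = DMSO-treated cells and -100% = media-only wells without cells; nearly all actives have a fitted effect of over 55% in size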
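Read-out is CellTiter-Glo luminescence after 10 minutes at room temperature, following 48 hours' compound treatment of HT-1080-NT cells (750 cells/well, RPMI, 5% FBS, 37 degrees C).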
SW480 rereplic: A quantitative high throughput screen for small molecules that induce DNA re-replication in SW480 colon adenocarcinoma cells; SW480 DNA re-replication, Hoechst DNA content imaging, 48 h; Potency, µM (series often up to 46.1 µM), for the others: at the top dose re-replication activation, hits mostly activators; 340,000 compounds, 1.8% hits; AID 624297, 2012; also: % of control where 0% means no effect; nearly all actives have a fitted effect of over 55% in size
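Treated cells incubate 48 hr (37 C, 5% CO2), are stained 40 min with Hoechst, and nuclear fluorescence is enumerated; a rise in nuclei with high DNA signal marks re-replication.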
HT1080 IDH1KD tx: qHTS for induction of synthetic lethality in tumor cells producing 2HG: qHTS for the HT-1080-IDH1KD cell line; AID 686971, 2013; 360,000 compounds, 2% hits; Potency, µM (top dose mostly 46.1 µM), inactives show at the top dose activity, negative = toxicity, most hits filed as cytotoxic; HT-1080 IDH1 knockdown viability, ATP luminescence, 48 h;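 also: 0% = DMSO wells and -100% = cell-free medium wells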
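Viability of IDH1-knockdown HT-1080 fibrosarcoma cells was assessed by CellTiter-Glo after 48 h at 37 °C with titrated compound; concentration-effect curves were classified by fit quality and response size.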
Active calls of the source: *; i = inactive; ? = inconclusive; · = not tested or not shown; ! = not active in a repeat. Calls follow the shape of the dose curve; as a rule, active = well fitted curve in the direction sought with a large enough effect; inconclusive = small, poorly fitted or top-dose-only effect, or another doubt; inactive = no such curve, though single readings can be large; an effect the other way counts as inactive or inconclusive. Potency is read from the fitted curve at half-maximal effect.

SMILES	MCF10A rereplic	KB-3-1 tox	KB-V1 MDR tox	HT1080NT lethal	SW480 rereplic	HT1080 IDH1KD tx
CCN(C(=O)c1coc(=O)c(Br)c1)c1ccc2c(c1)OCO2	13µM*	i	i	?	?	?
O=C(C1CC(=O)N(c2ccc3c(c2)OCCO3)C1)N1CCN(S(=O)(=O)c2cccc(F)c2)CC1 (configuration not stated)	-0.7%	i	20.6µM*	0.8%	0.4%	-5.0%
CS(=O)(=O)Nc1ccc2c(c1)[C@@H]1C[C@@H](CC(=O)NCc3cccnc3)O[C@H](CO)[C@@H]1O2	·	i	i	3.2%	·	5.1%
CCCc1cc(=O)[nH]c(SCc2nc3ccc([N+](=O)[O-])cc3[nH]2)n1	7.2%	?	i	9.2µM*	17.6%	14.6µM*
O=C(CSc1nc2ccc(N3CCOCC3)cc2c(=O)n1CCc1ccccc1)NCC1CCCO1 (configuration not stated)	23.1µM*	i	i	6.6%	28.7%	4.1%
CC(NC(=O)CCNC(=O)c1ccco1)c1ccccc1 (configuration not stated)	6.5%	i	i	11.9%	5.0%	7.6%
CN1C(=O)[C@@](O)(CC(=O)c2ccccc2)c2cc(Br)ccc21	·	?	i	-1.8%	·	-12.1%
CC(=O)N(C(C)=O)N1C(=O)c2cccc3c(N4CCOCC4)ccc(c23)C1=O	1.6%	i	i	-5.2%	?	-5.4%
Cc1nn(Cc2ccc(C(=O)N3CCN(C(=O)c4ccco4)CC3)o2)c(C)c1[N+](=O)[O-]	-1.2%	·	·	0.3%	-6.5%	1.5%
CC(=O)c1c(C)[n+]([O-])c2ccc3c(non3O)c12	9.4%	i	?	-0.4%	-1.9%	-4.0%
N#CC1=C(N)Oc2cc(O)ccc2C1c1ccccc1 (configuration not stated)	?	?	18.4µM*	?	3.9%	?
Cc1cc(C)n(-c2nc(NCCN(C)C)c3c4c(sc3n2)COC(C)(C)C4)n1	?	i	i	18.4µM*	?	?
C=CCn1c(=N)c(C(=O)NCCCOC)cc2c(=O)n3ccccc3nc21	2.06µM*	i	i	-2.0%	1.3µM*	7.2%
O=S(=O)(c1cccc2cccnc12)N1CCN(c2ccc(F)cc2)CC1	-7.4%	i	i	1.7%	-16.5%	1.0%
O=C(NCCc1ccc(F)cc1)C(=O)NCC1CCCN1S(=O)(=O)c1ccccc1 (configuration not stated)	?	18.4µM*	5.8µM*	-19.2%	?	?
COc1cc(C=O)c(Br)cc1OCc1ccc(C)cc1	9.2µM*	i	i	6.1%	?	-1.6%
O=C(O)/C=C/C(=O)Nc1nc(-c2ccc3ccccc3c2)cs1	21.4%	i	i	2.2%	4.6%	-0.6%
Clc1cccc(Cl)c1COn1nnc2ccccc21	?	i	?	?	?	?
O=C(CSc1nc2ccccc2nc1N1CCOCC1)N1CCN(c2ccccc2)CC1	-1.7%	?	i	-27.4%	-5.2%	-9.8%
Cc1cccc(C(=O)Oc2c(Br)cc(Br)cc2/C=N/NC(=O)c2ccncc2)c1	1.2%	i	i	12.2%	2.1%	15.2%
Cc1ccccc1OCC(=O)NNC(=S)NC(=O)c1ccccc1[N+](=O)[O-]	-5.7%	?	?	-18.3%	2.0%	?
O=C(Nc1nccs1)c1cc2c(s1)-c1ccccc1OC2	9.2µM*	?	i	-21.6%	16.4µM*	-24.2%
COc1cc(/C=N/N2CCN(c3ccccc3)CC2)cc(OC)c1OC(C)=O	-0.5%	i	i	-7.5%	9.0%	-14.9%
Cc1nc(NCc2ccco2)c2c3c(sc2n1)CCC3	0.9%	?	i	?	?	?
Cc1ccc(S(=O)(=O)N2CCCCC2CCNC(=O)C(=O)NCc2ccco2)cc1 (configuration not stated)	9.2µM*	?	?	?	?	13µM*
SMILES	MCF10A rereplic	KB-3-1 tox	KB-V1 MDR tox	HT1080NT lethal	SW480 rereplic	HT1080 IDH1KD tx
c1cncc(-c2nc(N3CCCCCC3)c3ccccc3n2)c1	6.4%	i	4.11µM*	-7.9%	-6.8%	-13.1%
CC(C)N=C(Nc1cccnc1)c1ccccc1	-4.8%	i	i	-1.0%	-2.0%	-0.6%
CCOC(=O)Nc1ccc2c(c1)N(C(=O)CCN(C)C)c1ccccc1S2	?	i	?	5.7%	13.2%	6.2%
COc1cccc(OCC(Cn2cnc3ccccc32)OC(C)=O)c1 (configuration not stated)	0.0%	i	16.4µM*	7.0%	0.6%	5.3%
C[C@@H](C(=O)NCCc1c[nH]c2ccccc12)[C@H]1C[C@]1(C)[C@H](NC(=O)OCc1ccccc1)c1ccccc1	-4.5%	16.4µM*	i	-10.3%	14.6µM*	-13.7%
O=C(N[C@H]1CCC(=O)N(CCSc2ccc(Br)cc2)CC1)OCc1ccccc1	3.9%	?	20.6µM*!	?	3.1%	?
Cc1ccc(OCC(=O)N(C)CC(=O)Nc2ccccc2Cl)c([N+](=O)[O-])n1	-2.2%	i	18.4µM*	-2.2%	-1.5%	-22.9%
Cc1ccc(S(=O)(=O)N2CCN(c3ccc(C(=O)N4CCOCC4)cc3[N+](=O)[O-])CC2)cc1	?	i	2.91µM*	-10.8%	-5.6%	-6.7%
CCOC(=O)/C=C/S(=O)(=O)c1ccc(NC(C)=O)cc1	2.31µM*	14.6µM*	i	?	2.59µM*	?
CC(C(=O)Nc1ccc(Cl)cc1Cl)N1C(=O)NC2(CCCC2)C1=O (configuration not stated)	19.1%	i	?	7.7%	1.8%	-3.5%
CC12CCC(C(=O)O)(c3nc(C#N)c(C#N)nc31)C2(C)C (configuration not stated)	88.1%	i	i	-3.3%	?	-27.1%
COc1ccc(COc2cc(-c3cccc(OC)c3)nc3ccc(NC(=O)c4ccc(C)cc4)cc23)cc1	5.8µM*	9.2µM*	i	13µM*	20.6µM*	13µM*
COc1cccc(NC(=O)c2cc([N+](=O)[O-])ccc2NCc2cccnc2)c1	-1.4%	i	3.66µM*	-28.3%	8.8%	-21.8%
CC(C)n1c(O)c(N=NC(=O)Cn2ccc(C(F)(F)F)n2)c2ccccc21	?	?	8.2µM*	-1.8%	-29.6%	10.6%

Compound activity: PubChem, National Center for Advancing Translational Sciences (NCATS)
